# Experimental data published in PubChem BioAssay (NCATS).
# Calls of active or inactive are those of the source. A call without a number means that no potency is given here. The call rests on the fitted dose curve; in most records, active means well fitted activation curve with a large enough effect; inconclusive means small, poorly fitted or top-dose-only effect; inactive means flat fitted curve, though single readings scatter.
# Assay: Confirmation and Secondary Assay for Modulators of Hemoglobin Beta Chain Splicing at IVS2 654 locus (AID 910);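 further: HeLa cells stably carrying EGFP split by mutant beta-globin IVS2-654 intron; per-well total GFP intensity by laser scanning cytometry after 2-day treatment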
# Settings: HeLa EGFP-654 splicing reporter, GFP fluorescence, 48 h; series mostly up to 46.1 µM
# Procedure, shortened: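 Readout: per-well total peak green fluorescence (488 nm ex, 500–520 nm em) from objects 5–250 µm, reflecting correct splicing of an EGFP-654 reporter. Compounds were applied for 2 days at 37 °C to overnight-plated HeLa EGFP-654 cells; controls were DMSO and 500 nM IVS2-654 PNA.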
row,SMILES,Potency
1,COC(=O)CC1C(C)(C)C(OC(C)=O)[C@@]2(O)C=C3C4CC(=O)OC(c5ccoc5)[C@]4(C)CCC3[C@@]1(C)C2=O (stereo partly specified),inactive
2,CC1(C)C(=O)CC[C@@]2(C)C1CC(O)[C@@]1(C)C3=CC(=O)OC(c4ccoc4)[C@]3(C)CCC21 (stereo partly specified),inactive
3,COc1cc(OC)c2c(=O)c(OC)c(-c3ccc(OC)c(OC)c3)oc2c1,inactive
4,COC(=O)CC1C(C)(C)C(=O)C2CC3=C4CC(=O)OC(c5ccoc5)[C@]4(C)CCC3[C@@]1(C)C2=O (stereo partly specified),inactive
5,CC(=O)OC1CC2C(C)(C)C(O)CC(O)[C@@]2(C)C2CC[C@@]3(C)C(=CC(=O)OC3c3ccoc3)[C@]12C (stereo partly specified),inactive
6,C=CC1=C(C(=O)O)N2C(=O)C(NC(=O)/C(=N\O)c3csc(N)n3)C2SC1 (stereo unspecified),inactive
7,COC(=O)CC1C(C)(C)C(O)C2CC3=C4C=C(OC)OC(c5ccoc5)[C@]4(C)CCC3[C@@]1(C)C2=O (stereo partly specified),inactive
8,NCC1O[C@@H](OC2C(N)C[C@H](N)[C@@H](O[C@H]3OC(CO)C(O)C(N)C3O)C2O)C(N)C(O)C1O (stereo partly specified),inactive
9,COc1ccc2c(c1)OCC(Cc1ccc(OC)c(O)c1)C2=O (stereo unspecified),inactive
10,CCN(CC)Cc1ccc(Nc2ccnc3cc(Cl)ccc23)cc1O,inactive
11,CCCCCC(=O)Cc1cc(O)cc(O)c1C(=O)Oc1cc(CC(=O)CCCCC)c(C(=O)O)c(OC)c1,inactive
12,COC(=O)CC1C(C)(C)C(OC(C)=O)C2CC3C4CC(=O)OC(c5ccoc5)[C@]4(C)CCC3[C@@]1(C)C2=O (stereo partly specified),inactive
13,C=C[C@](C)(O)CCC1C(=C)CCC2[C@@](C)(CO)CCC[C@@]12C (stereo partly specified),inactive
14,COc1cccc2c1CCC1CC(=O)CC[C@@]21C (stereo partly specified),inactive
15,CNc1ccccc1C(=O)N1CCc2c([nH]c3ccccc23)C1=O,inactive
16,C/C=C(\C)C(=O)OC1[C@@H]2C=C3C4CC(=O)OC(c5ccoc5)[C@]4(C)CCC3[C@@](C)(C2=O)C(C(O)C(=O)OC)C1(C)C (stereo partly specified),inactive
17,COc1ccc2c(c1)OCC(Cc1ccc(OC)c(OC)c1)C2O (stereo unspecified),inactive
18,Cc1ccc2c(c1)CC[C@H]1CC(=O)CC[C@@]21C,inactive
19,O=c1cc(-c2cccc(O)c2)oc2ccc(O)cc12,inactive
20,COC1(C)CCC2OC2(C)CCC2C1CC2(C)C (stereo unspecified),inactive
21,C=C1C2CC[C@@]3(C)C(c4ccoc4)OC(=O)C[C@@]13OC1CC(=O)C(C)(C)C(CC(=O)OC)[C@]12C (stereo partly specified),inactive
22,COc1cc2c(cc1OC)Cc1cc(OC)c(OC)cc1Cc1cc(OC)c(OC)cc1C2,inactive
23,CC(C)/C(O)=C1/C(=O)OC(c2ccoc2)[C@@]2(C)C(O)C(O)[C@@]34OC5(C)OC67CC(C)(C(O)[C@@]6(O)C(O)[C@@]3(O5)C12)C(CC(=O)O)[C@@]74C (stereo partly specified),inactive
24,CC1(C)SC2C(NC(=O)C(N)c3ccccc3)C(=O)N2C1C(=O)O (stereo unspecified),inactive
25,C=C1C2CC[C@@]3(C)C(c4ccoc4)OC(=O)C[C@@]13OC1CC(=O)C(C)(C)C(C(O)C(=O)OC)[C@]12C (stereo partly specified),inactive
26,NCC1O[C@@H](O[C@@H]2C(O)[C@H](O[C@H]3OC(CO)C(O)C(N)C3O)[C@@H](N)C[C@H]2N)C(N)C(O)C1O (stereo partly specified),inactive
27,COc1c(Cl)ccc(Cl)c1C(=O)O,inactive
28,Nc1ncnc2c1ncn2C1CC(O)C(CO)O1 (stereo unspecified),inactive

# Assay: Confirmation and Secondary Assay for Modulators of Hemoglobin Beta Chain Splicing at IVS2 705 locus (AID 930);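 further: HeLa cells stably expressing the EGFP-705 splicing reporter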
# Settings: HeLa EGFP-705 splicing reporter, GFP fluorescence, 48 h; series mostly up to 46.1 µM
# Procedure, shortened: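 Restored EGFP fluorescence after 2-day compound exposure reports splicing correction in IVS2-705 EGFP reporter HeLa cells; positive control was 500 nM splice-blocking PNA oligo. Signal measured as well total peak GFP intensity (488 nm excitation).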
row,SMILES,Potency
1,COC(=O)CC1C(C)(C)C(OC(C)=O)[C@@]2(O)C=C3C4CC(=O)OC(c5ccoc5)[C@]4(C)CCC3[C@@]1(C)C2=O (stereo partly specified),inactive
2,CC1(C)C(=O)CC[C@@]2(C)C1CC(O)[C@@]1(C)C3=CC(=O)OC(c4ccoc4)[C@]3(C)CCC21 (stereo partly specified),inactive
3,COc1cc(OC)c2c(=O)c(OC)c(-c3ccc(OC)c(OC)c3)oc2c1,inactive
4,COC(=O)CC1C(C)(C)C(=O)C2CC3=C4CC(=O)OC(c5ccoc5)[C@]4(C)CCC3[C@@]1(C)C2=O (stereo partly specified),inactive
5,CC(=O)OC1CC2C(C)(C)C(O)CC(O)[C@@]2(C)C2CC[C@@]3(C)C(=CC(=O)OC3c3ccoc3)[C@]12C (stereo partly specified),inactive
6,C=CC1=C(C(=O)O)N2C(=O)C(NC(=O)/C(=N\O)c3csc(N)n3)C2SC1 (stereo unspecified),inactive
7,COC(=O)CC1C(C)(C)C(O)C2CC3=C4C=C(OC)OC(c5ccoc5)[C@]4(C)CCC3[C@@]1(C)C2=O (stereo partly specified),inactive
8,NCC1O[C@@H](OC2C(N)C[C@H](N)[C@@H](O[C@H]3OC(CO)C(O)C(N)C3O)C2O)C(N)C(O)C1O (stereo partly specified),inactive
9,COc1ccc2c(c1)OCC(Cc1ccc(OC)c(O)c1)C2=O (stereo unspecified),inactive
10,CCN(CC)Cc1ccc(Nc2ccnc3cc(Cl)ccc23)cc1O,inactive
11,CCCCCC(=O)Cc1cc(O)cc(O)c1C(=O)Oc1cc(CC(=O)CCCCC)c(C(=O)O)c(OC)c1,inactive
12,COC(=O)CC1C(C)(C)C(OC(C)=O)C2CC3C4CC(=O)OC(c5ccoc5)[C@]4(C)CCC3[C@@]1(C)C2=O (stereo partly specified),inactive
13,C=C[C@](C)(O)CCC1C(=C)CCC2[C@@](C)(CO)CCC[C@@]12C (stereo partly specified),inactive
14,COc1cccc2c1CCC1CC(=O)CC[C@@]21C (stereo partly specified),inactive
15,CNc1ccccc1C(=O)N1CCc2c([nH]c3ccccc23)C1=O,inactive
16,C/C=C(\C)C(=O)OC1[C@@H]2C=C3C4CC(=O)OC(c5ccoc5)[C@]4(C)CCC3[C@@](C)(C2=O)C(C(O)C(=O)OC)C1(C)C (stereo partly specified),inactive
17,COc1ccc2c(c1)OCC(Cc1ccc(OC)c(OC)c1)C2O (stereo unspecified),inactive
18,Cc1ccc2c(c1)CC[C@H]1CC(=O)CC[C@@]21C,inactive
19,O=c1cc(-c2cccc(O)c2)oc2ccc(O)cc12,inactive
20,COC1(C)CCC2OC2(C)CCC2C1CC2(C)C (stereo unspecified),inactive
21,C=C1C2CC[C@@]3(C)C(c4ccoc4)OC(=O)C[C@@]13OC1CC(=O)C(C)(C)C(CC(=O)OC)[C@]12C (stereo partly specified),inactive
22,COc1cc2c(cc1OC)Cc1cc(OC)c(OC)cc1Cc1cc(OC)c(OC)cc1C2,inactive
23,CC(C)/C(O)=C1/C(=O)OC(c2ccoc2)[C@@]2(C)C(O)C(O)[C@@]34OC5(C)OC67CC(C)(C(O)[C@@]6(O)C(O)[C@@]3(O5)C12)C(CC(=O)O)[C@@]74C (stereo partly specified),inactive
24,CC1(C)SC2C(NC(=O)C(N)c3ccccc3)C(=O)N2C1C(=O)O (stereo unspecified),inactive
25,C=C1C2CC[C@@]3(C)C(c4ccoc4)OC(=O)C[C@@]13OC1CC(=O)C(C)(C)C(C(O)C(=O)OC)[C@]12C (stereo partly specified),inactive
26,NCC1O[C@@H](O[C@@H]2C(O)[C@H](O[C@H]3OC(CO)C(O)C(N)C3O)[C@@H](N)C[C@H]2N)C(N)C(O)C1O (stereo partly specified),inactive
27,COc1c(Cl)ccc(Cl)c1C(=O)O,inactive
28,Nc1ncnc2c1ncn2C1CC(O)C(CO)O1 (stereo unspecified),inactive
